Measurements reported in paper PMC7862700, “An all-to-all approach to the identification of sequence-specific readers for epigenetic DNA modifications on cytosine”.

target: T1, ERF (Homo sapiens, UniProt P50548 1-548); assay: DAPPL (digital affinity profiling via proximity ligation, sequencing); 10 mM Tris-HCl pH 7.5, 50 mM NaCl, 1 mM DTT, 4% glycerol, room temperature, 30 min; GST-TFs on glutathione beads, 16-mer random dsDNA library, 0.1% formaldehyde crosslink after washing; high values mean tight binding; settings: protein: recombinant; tags: N-terminal GST; dsDNA, one strand shown
T1 sequence: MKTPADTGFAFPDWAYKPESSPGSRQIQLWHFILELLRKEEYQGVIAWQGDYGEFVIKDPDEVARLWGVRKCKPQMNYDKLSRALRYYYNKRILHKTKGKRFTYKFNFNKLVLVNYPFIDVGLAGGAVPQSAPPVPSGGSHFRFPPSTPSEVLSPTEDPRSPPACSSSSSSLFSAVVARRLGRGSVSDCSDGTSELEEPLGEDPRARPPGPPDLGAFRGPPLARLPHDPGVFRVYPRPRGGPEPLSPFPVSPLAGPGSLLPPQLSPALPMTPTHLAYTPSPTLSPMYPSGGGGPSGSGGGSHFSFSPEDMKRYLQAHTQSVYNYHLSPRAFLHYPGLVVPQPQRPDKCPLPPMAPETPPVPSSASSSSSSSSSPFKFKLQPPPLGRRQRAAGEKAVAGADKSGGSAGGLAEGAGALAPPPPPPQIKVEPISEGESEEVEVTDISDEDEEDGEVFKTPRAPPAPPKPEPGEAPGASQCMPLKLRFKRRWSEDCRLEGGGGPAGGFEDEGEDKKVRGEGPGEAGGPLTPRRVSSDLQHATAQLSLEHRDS
Procedure, shortened: (§1)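 Human transcription factors carrying a GST fusion were produced in yeast, bound to glutathione beads, tagged with DNA barcodes and pooled together with a tag-only sample. Each pool was held with 200 nmole of a random double-stranded 16-mer DNA library in Tris/NaCl/DTT/glycerol buffer for 30 min at room temperature, then washed, crosslinked in 0.1% formaldehyde, proximity-ligated with BsaI/T4 ligase (1 h, 37 °C), PCR-amplified and sequenced on an Illumina NextSeq500. Binding signal is the read frequency of each hexamer for a given factor divided by its frequency in the tag-only sample.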

Row | Sequence | binding signal
1 | ATGCTA | 1.26 fold enrichment (6-mer frequency, TF over GST control)
2 | TTATGT | 1.29 fold enrichment (6-mer frequency, TF over GST control)
3 | TCTTGA | 1.49 fold enrichment (6-mer frequency, TF over GST control)
4 | ATGCTT | 1.27 fold enrichment (6-mer frequency, TF over GST control)
5 | CATCCT | 1.49 fold enrichment (6-mer frequency, TF over GST control)
6 | ACTGAT | 1.26 fold enrichment (6-mer frequency, TF over GST control)
7 | TTACTC | 1.27 fold enrichment (6-mer frequency, TF over GST control)
8 | TTGCCC | 1.3 fold enrichment (6-mer frequency, TF over GST control)
9 | ACGTCC | 1.49 fold enrichment (6-mer frequency, TF over GST control)
10 | AATGTT | 1.61 fold enrichment (6-mer frequency, TF over GST control)
11 | AATAGT | 1.21 fold enrichment (6-mer frequency, TF over GST control)
12 | CCAATC | 1.03 fold enrichment (6-mer frequency, TF over GST control)
13 | GTATCC | 1.77 fold enrichment (6-mer frequency, TF over GST control)
14 | ACAATT | 1.25 fold enrichment (6-mer frequency, TF over GST control)
15 | TTCTTT | 1.08 fold enrichment (6-mer frequency, TF over GST control)
16 | TAAAAC | 1.22 fold enrichment (6-mer frequency, TF over GST control)
17 | TCCTTC | 1.95 fold enrichment (6-mer frequency, TF over GST control)
18 | TTCGTA | 1.39 fold enrichment (6-mer frequency, TF over GST control)
19 | TAGCTA | 1.23 fold enrichment (6-mer frequency, TF over GST control)
20 | TATTTG | 1.34 fold enrichment (6-mer frequency, TF over GST control)

target: T2, ETV3L (Homo sapiens, UniProt Q6ZN32 1-361); assay: as above; settings: protein: recombinant; tags: N-terminal GST; dsDNA, one strand shown
T2 sequence: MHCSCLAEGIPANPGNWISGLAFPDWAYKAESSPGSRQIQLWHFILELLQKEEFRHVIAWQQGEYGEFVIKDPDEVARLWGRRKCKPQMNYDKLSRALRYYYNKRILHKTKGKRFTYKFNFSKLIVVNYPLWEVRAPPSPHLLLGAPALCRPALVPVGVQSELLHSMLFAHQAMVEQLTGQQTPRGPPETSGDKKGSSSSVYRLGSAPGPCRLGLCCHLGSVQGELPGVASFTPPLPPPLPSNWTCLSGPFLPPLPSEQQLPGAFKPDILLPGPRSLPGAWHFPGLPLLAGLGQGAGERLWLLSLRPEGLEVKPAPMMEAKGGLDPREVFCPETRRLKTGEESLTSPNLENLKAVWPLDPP
Procedure, shortened: as §1

Row | Sequence | binding signal
21 | ATTGAT | 1.31 fold enrichment (6-mer frequency, TF over GST control)
22 | CATCTA | 1.16 fold enrichment (6-mer frequency, TF over GST control)
23 | CTGATT | 1.26 fold enrichment (6-mer frequency, TF over GST control)
24 | CGAATA | 1.2 fold enrichment (6-mer frequency, TF over GST control)
25 | AAGAAA | 1.26 fold enrichment (6-mer frequency, TF over GST control)
26 | AGTATT | 1.22 fold enrichment (6-mer frequency, TF over GST control)
27 | TAAATG | 1.39 fold enrichment (6-mer frequency, TF over GST control)
28 | TTTTGT | 1.34 fold enrichment (6-mer frequency, TF over GST control)
29 | TCTGCT | 1.28 fold enrichment (6-mer frequency, TF over GST control)
30 | TTGAAA | 1.23 fold enrichment (6-mer frequency, TF over GST control)
31 | ACAATA | 1.14 fold enrichment (6-mer frequency, TF over GST control)
32 | CCTAAG | 1.12 fold enrichment (6-mer frequency, TF over GST control)
33 | CTCAAT | 1.36 fold enrichment (6-mer frequency, TF over GST control)
34 | TACATA | 1.1 fold enrichment (6-mer frequency, TF over GST control)
35 | TATTTT | 1.41 fold enrichment (6-mer frequency, TF over GST control)
36 | TTAATG | 1.19 fold enrichment (6-mer frequency, TF over GST control)
37 | ATCGAT | 1.17 fold enrichment (6-mer frequency, TF over GST control)
38 | TCCATT | 1.22 fold enrichment (6-mer frequency, TF over GST control)
39 | CGTTAA | 1.18 fold enrichment (6-mer frequency, TF over GST control)
40 | TCTAGC | 1.27 fold enrichment (6-mer frequency, TF over GST control)

Row | Sequence | binding signal
41 | ATGCTA | 1.37 fold enrichment (6-mer frequency, TF over GST control)
42 | TTATGT | 1.26 fold enrichment (6-mer frequency, TF over GST control)
43 | TCTTGA | 1.32 fold enrichment (6-mer frequency, TF over GST control)
44 | ATGCTT | 1.36 fold enrichment (6-mer frequency, TF over GST control)
45 | CATCCT | 1.69 fold enrichment (6-mer frequency, TF over GST control)
46 | ACTGAT | 1.25 fold enrichment (6-mer frequency, TF over GST control)
47 | TTACTC | 1.15 fold enrichment (6-mer frequency, TF over GST control)
48 | TTGCCC | 1.41 fold enrichment (6-mer frequency, TF over GST control)
49 | ACGTCC | 1.59 fold enrichment (6-mer frequency, TF over GST control)
50 | AATGTT | 1.56 fold enrichment (6-mer frequency, TF over GST control)
51 | AATAGT | 1.25 fold enrichment (6-mer frequency, TF over GST control)
52 | CCAATC | 1.19 fold enrichment (6-mer frequency, TF over GST control)
53 | GTATCC | 1.81 fold enrichment (6-mer frequency, TF over GST control)
54 | ACAATT | 1.23 fold enrichment (6-mer frequency, TF over GST control)
55 | TTCTTT | 1.27 fold enrichment (6-mer frequency, TF over GST control)
56 | TAAAAC | 1.2 fold enrichment (6-mer frequency, TF over GST control)
57 | TCCTTC | 1.9 fold enrichment (6-mer frequency, TF over GST control)
58 | TTCGTA | 1.35 fold enrichment (6-mer frequency, TF over GST control)
59 | TAGCTA | 1.24 fold enrichment (6-mer frequency, TF over GST control)
60 | TATTTG | 1.47 fold enrichment (6-mer frequency, TF over GST control)

target: T3, ETS2 (Homo sapiens, UniProt P15036 1-469); assay: as above; settings: protein: recombinant; tags: N-terminal GST; dsDNA, one strand shown
T3 sequence: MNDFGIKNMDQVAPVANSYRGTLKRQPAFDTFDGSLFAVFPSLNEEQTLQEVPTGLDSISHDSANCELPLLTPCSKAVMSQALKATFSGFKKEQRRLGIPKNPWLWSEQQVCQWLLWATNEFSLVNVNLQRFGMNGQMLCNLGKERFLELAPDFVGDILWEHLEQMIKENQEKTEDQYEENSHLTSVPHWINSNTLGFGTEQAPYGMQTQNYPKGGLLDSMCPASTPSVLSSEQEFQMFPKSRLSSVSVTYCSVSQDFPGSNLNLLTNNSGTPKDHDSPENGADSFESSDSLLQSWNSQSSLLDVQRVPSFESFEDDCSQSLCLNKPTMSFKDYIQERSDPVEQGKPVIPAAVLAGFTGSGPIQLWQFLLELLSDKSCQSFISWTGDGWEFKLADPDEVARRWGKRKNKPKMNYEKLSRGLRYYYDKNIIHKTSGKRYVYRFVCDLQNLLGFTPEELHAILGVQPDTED
Procedure, shortened: as §1

Row | Sequence | binding signal
61 | ATTGAT | 1.29 fold enrichment (6-mer frequency, TF over GST control)
62 | CATCTA | 1.13 fold enrichment (6-mer frequency, TF over GST control)
63 | CTGATT | 1.26 fold enrichment (6-mer frequency, TF over GST control)
64 | CGAATA | 1.12 fold enrichment (6-mer frequency, TF over GST control)
65 | AAGAAA | 1.24 fold enrichment (6-mer frequency, TF over GST control)
66 | AGTATT | 1.17 fold enrichment (6-mer frequency, TF over GST control)
67 | TAAATG | 1.38 fold enrichment (6-mer frequency, TF over GST control)
68 | TTTTGT | 1.29 fold enrichment (6-mer frequency, TF over GST control)
69 | TCTGCT | 1.29 fold enrichment (6-mer frequency, TF over GST control)
70 | TTGAAA | 1.24 fold enrichment (6-mer frequency, TF over GST control)
71 | ACAATA | 1.15 fold enrichment (6-mer frequency, TF over GST control)
72 | CCTAAG | 1.09 fold enrichment (6-mer frequency, TF over GST control)
73 | CTCAAT | 1.21 fold enrichment (6-mer frequency, TF over GST control)
74 | TACATA | 1.27 fold enrichment (6-mer frequency, TF over GST control)
75 | TATTTT | 1.35 fold enrichment (6-mer frequency, TF over GST control)
76 | TTAATG | 1.2 fold enrichment (6-mer frequency, TF over GST control)
77 | ATCGAT | 1.1 fold enrichment (6-mer frequency, TF over GST control)
78 | TCCATT | 1.28 fold enrichment (6-mer frequency, TF over GST control)
79 | CGTTAA | 1.12 fold enrichment (6-mer frequency, TF over GST control)
80 | TCTAGC | 1.3 fold enrichment (6-mer frequency, TF over GST control)

Row | Sequence | binding signal
81 | ATGCTA | 1.25 fold enrichment (6-mer frequency, TF over GST control)
82 | TTATGT | 1.3 fold enrichment (6-mer frequency, TF over GST control)
83 | TCTTGA | 1.28 fold enrichment (6-mer frequency, TF over GST control)
84 | ATGCTT | 1.28 fold enrichment (6-mer frequency, TF over GST control)
85 | CATCCT | 1.61 fold enrichment (6-mer frequency, TF over GST control)
86 | ACTGAT | 1.28 fold enrichment (6-mer frequency, TF over GST control)
87 | TTACTC | 1.37 fold enrichment (6-mer frequency, TF over GST control)
88 | TTGCCC | 1.43 fold enrichment (6-mer frequency, TF over GST control)
89 | ACGTCC | 1.64 fold enrichment (6-mer frequency, TF over GST control)
90 | AATGTT | 1.56 fold enrichment (6-mer frequency, TF over GST control)
91 | AATAGT | 1.13 fold enrichment (6-mer frequency, TF over GST control)
92 | CCAATC | 1.19 fold enrichment (6-mer frequency, TF over GST control)
93 | GTATCC | 1.84 fold enrichment (6-mer frequency, TF over GST control)
94 | ACAATT | 1.29 fold enrichment (6-mer frequency, TF over GST control)
95 | TTCTTT | 1.32 fold enrichment (6-mer frequency, TF over GST control)
96 | TAAAAC | 1.15 fold enrichment (6-mer frequency, TF over GST control)
97 | TCCTTC | 2.09 fold enrichment (6-mer frequency, TF over GST control)
98 | TTCGTA | 1.36 fold enrichment (6-mer frequency, TF over GST control)
99 | TAGCTA | 1.28 fold enrichment (6-mer frequency, TF over GST control)
100 | TATTTG | 1.41 fold enrichment (6-mer frequency, TF over GST control)
